Laboratory results as given in the supplement of paper PMC6555819.

Tests used:
Experiment in all cases: PBM binding z-score (relative to random genomic background probes); higher = stronger binding; sequences stand for … in GC…GCGATTGACAGCGTAGAATGAAGG
[1] = test system: RARb homodimer (NR concentration 270 nM)
How it was run: (§1)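 Ligand-free nuclear receptor dimers were applied to custom Agilent 4×180K protein-binding microarrays whose double-stranded probes carried direct-repeat seeds, single-nucleotide variants, half-site ablations and random human genomic background sequences in 34-nt variable regions. Incubation lasted 1 h. Binding z-scores were computed against the random background probes from regression-normalized fluorescence.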

[2] = test system: RARg:RXRa (NR concentration 270 nM, RXRa partner concentration 90 nM)
How it was run: as §1

[3] = test system: RARg homodimer (NR concentration 270 nM)
How it was run: as §1

[4] = test system: RXRa DBDmut IVT, anti-RXR (DBD mutation: RXRa K156A/R161A, NR concentration 90 nM)
How it was run: as §1

[5] = test system: RXRa homodimer (NR concentration 180 nM)
How it was run: as §1

[6] = test system: THRa:RXRa (NR concentration 90 nM, RXRa partner concentration 90 nM)
How it was run: as §1

[7] = test system: THRa homodimer (NR concentration 90 nM)
How it was run: as §1

[8] = test system: VDR homodimer (NR concentration 270 nM)
How it was run: as §1

Sequence	PBM binding z-score [1]	PBM binding z-score [2]	PBM binding z-score [3]	PBM binding z-score [4]	PBM binding z-score [5]	PBM binding z-score [6]	PBM binding z-score [7]	PBM binding z-score [8]
TCGAGTAGGTTACCAATGGGGCATGCAGCTTTCT	0.595	1.02	0.374	0.239	0.609	0.0319	-0.807	-0.473
CGTCCAAGGTCAGAAAGGTCAGTGAATGCCGAGT	5.58	6.18	6.89	3	5.59	4.14	2.3	4.66
TCTAGTTGGTCACGGAGGTGACACACGACGGGTA	1.71	1.6	1.86	0.0966	1.37	1.47	0.665	0.176
CATACTGGGTCAGCTAGGCCAGAGTAGGGACGGC	2.13	2.65	3.42	-0.42	1.39	1.53	0.0605	-0.0161
CCGACTTGGGCATAAGGTTACCATAAGCCAGCCC	0.962	0.45	0.236	-0.0632	0.906	1.84	1.27	-0.535
TCTAGTTAGTCACGGAGGTCACACACGACGGGTA	3.95	3.7	3.44	1.24	4.28	3.56	2.59	1.97
CAAACTAGGTCAAGTTCAAAGTCGGTTTGTGCCA	4.52	5.17	5.92	3.84	4.23	3.52	2.16	6.29
TAGCCTAGGTCAGATCGGGCCAGTGTACGCTATA	2.17	2.57	3.6	-0.434	1.23	4.03	-0.0774	-0.614
TCTAGCAGACCAGAGGGTCACTCAAGAGGTACGG	2.18	1.95	1.42	-0.0475	2.19	1.43	-0.387	0.415
TAGCCTAGGTCAGATCGGGCCAGTATGCGCTATA	2.29	2.85	3.88	-0.301	1.48	4.04	0.0471	-0.51
CCAGACTGGTGAGAAGGTAACTCAGCCTCGATTA	-0.313	-0.398	-0.424	-0.127	-0.237	-0.0936	-0.27	-0.352
ACAGACAGGTGATGAAGGTAACTCTGGCTATCAT	-0.162	0.325	0.249	-0.432	0.387	0.0574	-0.327	-0.648
ACACACAGGTGATGAAGGTAACTCAGGCTATCAT	0.43	0.435	0.664	0.355	0.276	1.06	0.194	0.17
GGAACGCGGGCAAAGTTGATAGCATCTGTCGACG	-0.251	0.143	0.259	0.0126	0.126	-0.6	-1.04	-0.471
GCTAGTTGCTCAGTAAAAGGTCACACACCGGTCG	5.11	4.7	4.02	0.441	5.17	3.61	1.73	1.14
TCTATTTGGTCACGGAGGTCACACACGACGGGTA	4.61	4.91	5.19	1.87	5.34	3.82	3.38	3.22
TCTCGGAGGATACGAAGGTCAGAGCTTTCCAGAG	2.95	1.93	2.03	0.133	1.65	1.57	-0.156	0.224
ATCGAAAGGTCGAGGTGAGGATAGAGAAAGGGAA	3.07	4.35	4.28	0.642	4.31	3.87	1.64	0.466
TGAGTGAGGTTAAAGATCAGGGAACGTGGCGTCG	1.06	2.51	1.37	1.05	4.01	2.43	0.575	0.834
GCTCGGAGGACAAGGTCAGAGGTTTGTCCGTAGA	3.27	3.12	3.27	0.666	2.53	3.07	1.42	1.2
CGTCCAAGGTCAGCAGGGCAGTGAAAGCGACGTG	4.12	5.28	5.9	2.63	3.74	3.61	1.9	1.02
AATACAGGGTCTTCGTAGGCCAGAGTACGCACAG	0.449	0.222	0.45	0.168	0.437	1.6	-0.387	0.396
CGTCCAAGGTCAGAGAGGTCAGGGAATGCCGAGT	5.34	6.59	7.38	3.45	6.19	4.47	3.11	4.88
ATCGAAAGGCCGAGGTGAGTATAGAGAAAGGGAA	0.669	0.835	1.25	-0.863	0.294	0.936	0.0762	-0.433
CGTCCAAGCTCATAGGAGGTCAGTGAAGACAGAT	2.8	1.69	2.04	0.593	1.22	2.38	0.642	0.938
ACAGACAGGTGAGTGAAGGTAACTAAGCTGGACG	0.0814	0.264	0.483	-0.523	0.122	1.38	-0.413	-0.429
AATACTGGGTCATCGTAGGCCAGAGTACGCACAG	3.24	3.52	3.91	0.934	3.11	3.85	0.749	1
ATATGTAAGTTATCGGGTCATTCAGTTTGCGCAT	2.48	2.12	1.48	1.61	2.59	3.24	2.84	3.74
